Hit rate of the full screen: of about 52,000 compounds, about 4,300 (8.3%) were called active. Cut-off read from the data, not from the text of the source: active = survival mostly below about 52% (no sharp cut-off); inactive = mostly above about 56%. This excerpt belongs to a sample that is enriched for actives.

In PubChem BioAssay AID463173 (ICCB-Longwood Screening Facility, Harvard Medical School, 2010) one finds survival data, which are given here for 92 compounds.

The assay has as its system DeltatarO mutant. Description: S. aureus survival, RN4220 and DeltatarO strains – OD600, teichoic acid synthesis inhibitors, primary screen (AID 463173). The conditions noted are these: S. aureus RN4220 wild type/DeltatarO growth, OD600, 18 h, stronger effect = lower value, screened at 18.75 µg/mL (by protocol).
Turning to `COc1ccc(C2C(C(=O)Nc3ccccc3)=C(C)Nc3nc(-c4ccccc4)nn32)c(OC)c1` (configuration not stated), the survival is 82% (inactive). For the compound `CN(c1ccc(C(=O)NCc2cccnc2)cc1)S(C)(=O)=O`, the survival was 73% (inactive). For `Cc1ccc(N(C(=O)Cn2nnc(-c3ccc(C)o3)n2)C(C(=O)NC2CCCCC2)c2ccc(F)cc2)c(C)c1` (configuration not stated), the survival was 66% (inactive). For `CC(C)c1ccc(NC(=O)CSc2ncnc3c2sc2ccccc23)cc1`, the survival is 70% (inactive). Consider `O=C(Nc1cccc(-c2nc3ccccc3o2)c1)c1cccc2c(Cl)cccc12`, for which the survival was 46% (inactive). In the case of `COc1ccccc1C(=O)Nc1ccc(-c2cc(C(F)(F)F)nn2-c2ccccc2)cc1` it was 45% (inactive); in that of `CC(C)(C)OC(=O)N1CCC(c2c(C(=O)NCCN3CCC(Cc4ccccc4)CC3)cnn2-c2ccc(F)cc2)CC1`, 47% (active); in that of `CCCn1c(SCc2nc(-c3ccccc3OCC)no2)nnc1-c1ccc(Cl)cc1`, 43% (active).

For `CCOc1ccc(NC(=O)CSc2ncc3c(n2)-c2ccccc2N(C)S3(=O)=O)cc1`, the survival is 75% (inactive).

Consider `COc1ccc(C(=O)N2CCC(c3nc4ccccc4s3)CC2)cc1Cl`, for which the survival was 62% (inactive).

On to `COc1ccc(-c2nn3c(=O)cc(CN4CCN(C(=O)Nc5ccc(C)c(Cl)c5)CC4)nc3s2)cc1`, for which the survival was 78% (inactive). As for `CCC(=O)N1CCc2cc(Br)cc(S(=O)(=O)NCCc3ccccc3)c21`, the survival is 43% (active).

`COc1cccc(C(=O)NCC(c2ccc(N(C)C)cc2)N2CCc3ccccc32)c1OC` (configuration not stated): the survival is 93% (inactive).

With `Cc1[nH]c2ccccc2c1C(c1ccccc1)c1cccs1` (configuration not stated), the survival was 7% (active).

As to `COc1ccc(CCNC(=O)c2cc(=O)c3c(C)cc(C)cc3o2)cc1OC`, the survival is 57% (inactive). In the case of `CCc1c(C)nc2cc(-c3cc(OC)cc(OC)c3)nn2c1NCCCN(CC)CC` it was 113% (inactive); in that of `COc1ccc(NC(=O)CCCN2C(=O)C(c3ccccc3)Oc3cccnc32)c(OC)c1` (configuration not stated), 81% (inactive); in that of `Cc1ccc(CCNC(=O)CCSCc2ccc(Cl)cc2)cc1`, 82% (inactive).

With `Cc1oc(-c2ccccc2)nc1Cn1c(=O)cc(-c2ccccc2)c2c(C)nn(C)c21`, the survival was 92% (inactive). Consider `COCCCNC(=O)c1cc(-c2cccnc2)nc2ccc(S(=O)(=O)N3CCC(C)CC3)cc12`, for which the survival is 113% (inactive). As to `CCC(C)c1ccc(OCC(=O)Nc2cccc3ccc(C)nc23)cc1` (configuration not stated), the survival was -3% (active). As to `COc1ccc(NC(=O)c2oc3ccc(S(=O)(=O)N4CCCCC4)cc3c2C)cc1`, the survival is 87% (inactive).

With `Cc1ccc(NS(=O)(=O)c2ccc3c4c(cccc24)C(=O)N3)c(C)c1`, the survival is 58% (inactive).

As for `Cc1ccc2c(CC(=O)Nc3c(C(=O)c4ccc(F)cc4)oc4ccccc34)coc2c1`, the survival was 60% (inactive). With `CSc1nn(Cc2cccc(F)c2)c(N(C(C)=O)C(C)=O)c1S(=O)(=O)c1ccccc1`, the survival is 84% (inactive).

Take `CCOC(=O)c1noc2ncnc(Nc3cccc(OC)c3)c12`: the survival was 73% (inactive).

Turning to `COc1cc2c(cc1OC)-c1n[nH]c(=S)n1C(C)(C)C2`, the survival is 90% (inactive). Consider `Cc1ccc(-c2nc3cc(C(C)C)ccc3o2)cc1NC(=O)c1cccs1`, for which the survival was 57% (inactive). In the case of `CC(C)Oc1ccc(C(=O)N(Cc2ccc(N(C)C)cc2)C2CCS(=O)(=O)C2)cc1` (configuration not stated), the survival was 54% (inactive). Turning to `CCN(CC)C(=O)Cn1c(=O)n(-c2ccc(Cl)c(Cl)c2)c(=O)c2c(C)c(C(=O)N(CC)CC)sc21`, the survival is 83% (inactive). For the compound `COc1ccc(C(=O)Nc2nc(-c3nnn(-c4cc(OC)ccc4OC)c3C)ns2)cc1`, the survival is 109% (inactive). Regarding `COc1cccc(CNC(=O)CN(C)S(=O)(=O)c2ccc3[nH]c4c(c3c2)CCCC4)c1`, the survival is 75% (inactive). The same measure for `Cc1ccc(Nc2ncnc3onc(C)c23)cc1Cl`: 67% (inactive); for `Cc1ccc2nc(SCc3nc(-c4ccccc4C)no3)[nH]c2c1`: 25% (active); for `CC(=O)ONC(=Nc1ccccc1C)c1nonc1N`: 101% (inactive). For `COc1ccccc1OCCCn1c(C2CC(=O)N(c3ccc(F)cc3)C2)nc2ccccc21` (configuration not stated), the survival was 76% (inactive). `COc1ccc(CNC(=O)C2CCN(c3nnc(-n4c(C)ccc4C)s3)CC2)c(OC)c1`: the survival is 87% (inactive). The same measure for `COc1ccc(CCNC(=O)C(=O)NCC(c2cccs2)S(=O)(=O)c2cccs2)cc1` (configuration not stated): 78% (inactive). `CCNC(=S)Nc1cc(-c2ccc(Cl)cc2)[nH]n1`: the survival is 20% (active).

In the case of `CCOc1ccc(NC(=O)C2CCC(CNS(=O)(=O)c3ccc4c(c3)CCCC(=O)N4)CC2)cc1` (configuration not stated), the survival was 47% (active). On to `COc1ccc(NC(=O)Cn2cc(C(=O)c3ccccc3)c(=O)c3cc(OC)ccc32)c(OC)c1`, for which the survival is 92% (inactive). As to `O=C(O)CSc1c[nH]c2ccccc12`, the survival was 84% (inactive).

As for `COc1ccc(-c2cc(C(=O)NCc3ccc(F)cc3)no2)cc1`, the survival was 178% (inactive). In the case of `COc1ccccc1C(=O)Nc1cccc(C(=O)OCc2cc(=O)n3ccsc3n2)c1` it was -4% (active); in that of `COc1cc(OC)c(NC(=O)C2CCCN(c3ncnc4c3nc3n4CCCCC3)C2)cc1Cl` (configuration not stated), 122% (inactive). For `Cc1ccc(-c2cn3c(n2)sc2cc(C(=O)NCCCN4CCCCCC4)ccc23)cc1`, the survival is -4% (active). `O=C(Cn1c(C(=O)N2CCOCC2)cc2sccc21)c1ccccc1`: the survival was 99% (inactive).

As to `Cc1ccc(CNS(=O)(=O)c2cc3[nH]c(=O)c(=O)[nH]c3cc2C)cc1`, the survival is 47% (active).

For the compound `COc1ccccc1NC(=O)c1sc2ncn(Cc3ccccc3Cl)c(=O)c2c1C`, the survival was 99% (inactive). As for `Cc1ccc(OCCSc2nnc(-c3cccs3)o2)cc1`, the survival is 53% (inactive). As for `COCCNC(=O)Cn1nc(C)c2c(C)n(-c3ccc(C)cc3)nc2c1=O`, the survival was 135% (inactive). For the compound `Cc1ccc(CNC(C)c2ccccc2)s1` (configuration not stated), the survival is 75% (inactive). The same measure for `Nc1nc(=S)[nH]c2c1C1(CCCC1)Cc1ccccc1-2`: 99% (inactive); for `Cc1ccc(OCC(=O)Nc2nc(-c3ccc(Br)cc3)ns2)cc1`: 72% (inactive).

Turning to `CCCNC(=O)C1CCC(Cn2c(=O)c3sccc3n(CC(=O)N3CCCC3)c2=O)CC1` (configuration not stated), the survival was 67% (inactive).

On to `Cc1ccc(-c2cc3c(n2-c2ccccc2F)CC(C)(C)CC3=O)cc1`, for which the survival is 101% (inactive). The same measure for `C=C(C)Cn1c(SCC(=O)c2ccc(Br)cc2)nc2sc3c(c2c1=O)CCCC3`: 50% (inactive). Turning to `O=C(NCCc1ccccc1)C(=O)NCC(c1cccnc1)N1CCN(c2ccc(F)cc2)CC1` (configuration not stated), the survival is 103% (inactive).

Take `Cc1ccc(-c2c3c(=O)n(C)c(=O)n(C)c3cn2-c2cc(C)ccc2O)cc1`: the survival was 75% (inactive). Turning to `COc1ccc(C(=O)Nc2ccc3nc(SCc4ccc(C)cc4)sc3c2)cc1`, the survival is 88% (inactive). In the case of `Cc1cc(C)cc(NC(=O)NCCc2c(C)nn(C)c2C)c1` it was 64% (inactive); in that of `COc1ccccc1C(=O)Nc1ccc(OCc2cc(=O)n3cccc(C)c3n2)cc1`, 94% (inactive); in that of `Cc1ccc(Cc2nc3ccccc3nc2SCC(=O)NCc2ccccc2Cl)cc1`, 120% (inactive).

`CCCN(CCC)CCCNC(=O)c1sc2nc3n(c(=O)c2c1C)CCC3`: the survival was 79% (inactive). In the case of `COc1ccc(N(C(=O)COc2ccccc2OC)S(=O)(=O)c2ccc(Cl)cc2)cc1`, the survival is 71% (inactive). As to `O=C(CSc1cn(CCNC(=O)c2c(F)cccc2F)c2ccccc12)Nc1ccccc1F`, the survival was 55% (inactive). For the compound `COc1ccc(OC)c(NC(=O)CN(c2ccccc2OC)S(=O)(=O)c2ccc(C)cc2)c1`, the survival was 54% (inactive). Consider `Cc1ccc(NC(=O)CSc2nc(C3CCCC3)nc3c2c(=O)n(C)c(=O)n3C)c(C)c1`, for which the survival was 73% (inactive). The same measure for `Cc1ccc(-c2c(C(=O)N(C)Cc3ccccc3)oc(=O)c3ccccc23)cc1`: 24% (active); for `CSc1cccc(NC(=O)Cn2c(=O)n(Cc3ccccc3)c(=O)c3sc4ccccc4c32)c1`: 91% (inactive). As to `COc1ccc(S(=O)(=O)N2CCN(Cc3nc4ccc(C)cc4o3)CC2)cc1`, the survival is 84% (inactive).

As to `CCn1cc(C(=O)N(C)Cc2ccccc2)c(=O)c2cc(S(=O)(=O)N3CCc4ccccc4C3)ccc21`, the survival is 65% (inactive). As for `CCOC(=O)C1CCN(C(c2cc3ccc(OC)cc3n3nnnc23)c2nnnn2C2CCCC2)CC1` (configuration not stated), the survival was 101% (inactive).

For `CCOC(=O)c1c(-c2ccc(C)cc2)csc1NC(=O)c1nc(SC(C)C)ncc1Cl`, the survival is 61% (inactive).

On to `Cc1ccc(CNC(=O)c2ccc(CSCc3cccc(C)c3)o2)cc1`, for which the survival was 93% (inactive). In the case of `CCc1cccc2c(-c3ccccc3)nc(SCC(=O)Nc3ccccc3OC)nc12`, the survival is 109% (inactive).

On to `COc1ccc2c(c1)CC(C(=O)Nc1ccc(Br)c(C)c1)CO2` (configuration not stated), for which the survival is 70% (inactive). For the compound `COc1ccc(C)cc1NC(=O)c1cn(C)c(=O)c2cc(OC)c(OC)cc12`, the survival is 72% (inactive). In the case of `CCc1ccc(CNC(=O)c2sc3ncccc3c2-n2c(C)ccc2C)cc1` it was 0% (active); in that of `Cc1ccc2ncc(S(=O)(=O)c3ccccc3)c(N3CCCCC3C)c2c1` (configuration not stated), 7% (active).

Regarding `Cc1ccc(-c2noc(CCC(=O)N(C)c3ccccc3F)n2)cc1`, the survival is 38% (active). In the case of `N#CC(C#N)=C1c2ccccc2-c2nc(C#N)c(C#N)nc21` it was 4% (active); in that of `O=S(=O)(c1ccc(Br)cc1)N1CCOCC1`, 94% (inactive). Turning to `COc1cccc(NC(=O)C2CCCN2S(=O)(=O)c2ccc3nc(-c4ccccc4)[nH]c3c2)c1` (configuration not stated), the survival was 44% (active).

Consider `COC(=O)c1ccccc1NC(=O)CSc1n[nH]c(CC(C)C)n1`, for which the survival is 47% (inactive). Regarding `CC1=C(c2ccc(C)c(C)c2)S(=O)(=O)N(Cc2ccc(C(=O)NCc3cccc(C)c3)cc2)C1=O`, the survival is 77% (inactive).

`COc1ccc(-c2nc3n(n2)C(c2cccc(C)c2)C(C(N)=O)=C(C)N3)cc1OC` (configuration not stated): the survival was 93% (inactive). In the case of `CCc1ccc(NC(=O)Cn2c(=O)c3cccn3c3ccccc32)cc1` it was 56% (inactive); in that of `Oc1cccc(N=Cc2sc(=S)n(C3CCCCC3)c2O)c1`, 84% (inactive); in that of `Cc1oc(C(=O)O)cc1CN1CCCC1`, 100% (inactive). Take `Cc1ccc(CNC(=O)C(C)n2nc(C)n3c(cc4sccc43)c2=O)cc1` (configuration not stated): the survival was 111% (inactive).

Regarding `O=C(Nc1cccc(F)c1)C1CCN(S(=O)(=O)c2cccc3nsnc23)CC1`, the survival is 83% (inactive).
